Nine compounds from PubChem BioAssay (NCI) can be followed below.

The panel holds about 83,000 compounds, 20% with a hit somewhere; the sample as a whole holds those more often.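 Testing used 96-well plates and a 48-hour single-concentration exposure. Example: -40 means 40% of the starting cells died.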 A number with no mark means an inactive call. Activity calls are given as the source filed them. How the source made its calls: active means growth percent below 10; inactive means the rest.

Holding throughout (assay): NCI-60 one-dose screen, 48 h (100 = growth as untreated, 0 = no growth, -100 = all killed)
Common to all, as to conditions: 10 µM unless noted

Test [1] deals with SK-MEL-2 melanoma.
Test [2] has as its system EKVX NSCLC.
The test system of test [3] is SN12C renal.
Test [4] has as its system UO-31 renal.
Test [5] relates to TK-10 renal.
Test [6] relates to ACHN renal.
For test [7], the system named is A498 renal.
Test [8] concerns CCRF-CEM leukemia.
Test [9] has as its system MOLT-4 leukemia.
Test [10] relates to RPMI-8226 leukemia.
For test [11], the system named is OVCAR-8 ovarian.
Test [12] concerns OVCAR-5 ovarian.
In test [13] the test system is OVCAR-4 ovarian.
Test [14] relates to SK-OV-3 ovarian.
Test [15] concerns OVCAR-3 ovarian.
The test system of test [16] is NCI/ADR-RES ovarian.
Test [17] relates to SR leukemia.
In test [18] the test system is IGROV1 ovarian.
In test [19] the test system is HS 578T breast.

Regarding `CNC(=O)NN`, the growth was 119% in test [1]; 91.5% in test [2]; 110% in [3]; 71.7% in [4]; 111% in test [5]; 88.9% in test [6]. The growth in [7] is 93.2%; in test [8] it was 65.8%; in test [9] it was 105%; in [10], 91.9%; in test [11] it was 97.5%; in [12], 82.5%. Also, the growth in test [13] is 110%; in test [14], 95.9%; in test [15] it was 91.8%; in test [16], 105%.

Turning to `Clc1ccc2c(NCCNc3nc(Cl)nc4ccccc34)ccnc2c1`, the growth in test [1] was -73.2% (active); in [2], -9.06% (active); in test [3], -76.6% (active); in [4], -95.6% (active); in test [5], -79.3% (active); in test [6], -97.7% (active). In addition, the growth was 92.3% in test [7]; -52.4% (active) in test [9]; -27.3% (active) in test [17]; -50.7% (active) in test [10]; -62.5% (active) in [11]; -49.9% (active) in test [12]. Moreover, the growth in test [13] is -72% (active); in test [14], -80.4% (active); in test [18], -85% (active); in [15] it was -78% (active); in test [19], -41.9% (active).

Take `CCc1c2cc(Cl)ccc2n2cc(Cc3ccccc3)[nH]c(=O)c12`: the growth in test [1] is 97.5%; in test [2] it was 101%; in test [3], 101%; in test [4] it was 82.3%; in test [5] it was 120%; in test [6] it was 93.3%. Further, the growth in test [7] is 102%; in test [8], 93.9%; in [10], 110%; in [11], 99.1%; in test [12], 93.9%; in test [13] it was 102%. The growth was 103% in test [14]; 90.5% in test [18]; 99.2% in test [15]; 87.4% in test [19]; 100% in [16].

For the compound `COc1cc(/C=C/C(=O)c2c(C)[n+]([O-])c3ccccc3[n+]2[O-])ccc1O`, the growth was 83.8% in [1]; 84.5% in [2]; 101% in test [3]; 80.4% in test [4]; 55.9% in [5]; 95.4% in test [6]. For the same compound, the growth in [7] is 101%; in test [8] it was 124%; in test [9], 126%; in test [10] it was 104%; in test [11], 89.4%; in test [12], 110%. Besides, the growth in [13] is 155%; in test [14] it was 97.8%; in test [18], 61.4%; in [19], 99.4%; in [16], 104%.

For the compound `CC1(C)N=C(N)N=C(N)N1c1ccc(OCC(=O)Nc2ccccc2)c(Cl)c1`, the growth was 47.5% in test [1]; 48.9% in [2]; 30.5% in test [3]; 104% in [4]; 57.6% in test [5]; 103% in test [6]. The growth in test [7] is 94.8%; in [8], 28.8%; in test [9], 32%; in test [10], 34.5%; in test [11], 21.9%; in test [12], 49%. The growth was 46.1% in [13], 97.7% in test [19] and 102% in test [16].

Turning to `COc1cc2ncnc(Oc3ccc(NC(=O)Nc4ccc(C5(C#N)CCCC5)cc4)c4ccccc34)c2cc1OC`, the growth in test [1] is 80.9%; in [2], 57.7%; in [3], 21.3%; in test [4] it was 55.8%; in test [5] it was 24.1%; in [6] it was 29.3%. Also, the growth in test [7] is 82.4%; in [9], 60.9%; in test [17], 70.3%; in test [10] it was 58.8%; in test [11], 0.585% (active); in test [12], 81%. Besides, the growth in test [13] was -1.26% (active); in test [14], 40.7%; in [18] it was 40%; in [15] it was 52%; in test [19], 29.6%; in [16], 72.2%.

Take `CC(C)(C)NC(C1=CC(C)(C)c2ccccc2C1=O)c1ccccc1` (configuration not stated): the growth in test [1] was -65.1% (active); in test [2], -1.1% (active); in test [3], -14.3% (active); in test [4] it was -97.4% (active); in test [5] it was -6.87% (active); in test [6], -10.5% (active). The growth is 45.1% in [7]; -5.2% (active) in test [8]; -47.4% (active) in [9]; -44.9% (active) in test [10]; -47.9% (active) in test [11]; -75% (active) in [12]. Further, the growth was -52.9% (active) in test [13]; 29.2% in test [14]; -92.5% (active) in test [15]; 46.4% in test [19]; -43.3% (active) in test [16].

`Cc1cccc(NCS(=O)(=O)O)c1`: the growth in test [1] is 109%; in test [2] it was 98.7%; in test [3], 112%; in test [4], 93%; in test [5] it was 98.5%; in test [6], 107%. Besides, the growth in test [7] was 111%; in [9], 102%; in test [17] it was 107%; in test [10] it was 102%; in test [11] it was 88.6%; in [12] it was 107%. In addition, the growth in test [13] is 109%; in [14] it was 97.4%; in test [18] it was 102%; in [15] it was 116%; in [19] it was 104%; in test [16] it was 105%.

Regarding `Cc1cccc(NC(=O)CCc2ccc(N3C(N)=NC(N)=NC3(C)C)cc2)c1`, the growth was 59.9% in test [1]; 55.6% in [2]; 30.3% in [3]; 115% in test [4]; 82.5% in [5]; 101% in [6]. Moreover, the growth in test [7] was 95.2%; in test [8], 31.1%; in test [9], 50.5%; in test [10] it was 32%; in [11], 47.7%; in test [12], 46.7%. Besides, the growth was 51.7% in test [13]; 60.3% in [14]; 65.6% in test [15]; 91.4% in [19]; 95.6% in test [16].
